The structures appear in SMILES notation. A number with no mark means an inactive call. Inconclusive results are not listed. Calls of active or inactive are those of the source. Unless noted, calls come from the whole dose curve; as a rule, active = well fitted curve in the direction sought with a large enough effect; inconclusive = small, poorly fitted or top-dose-only effect, or another doubt; inactive = no such curve, though single readings can be large; an effect the other way counts as inactive or inconclusive. Numbered stars: 1 amine (or outer) side, 2 acyl side, 3 side chain; on linkers, the order of the positions; unused ones are H or OH. Bridge positions count the residues as written; N and C are the ends. Square brackets hold non-standard residues; d marks the D form. Peptide text beside a SMILES is read from it. I, II: the chains in the order shown. Actinocin(9to1) = Cc1c2oc3c(C)ccc(C(=O)[*:1])c3nc-2c(C(=O)[*:2])c(N)c1=O; aThr = C[C@H](O)[C@H](N)C(=O)O; NMeV = CN[C@H](C(=O)O)C(C)C; Sar = CNCC(=O)O

The target in test [1] is Cytochrome P450 1A2 (Homo sapiens) (UniProt P05177). As to the kind of experiment: p450-cyp1a2 (AID 410; calls by dose curve). The method, boiled down: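 Human CYP1A2 (20nM) demethylated Luciferin-ME at its Km (100uM) in 100mM KPO4. After 10 min compound preincubation, NADPH regeneration ran the reaction 60 min at room temperature. Luciferin was read by luminescence, normalized to 57 uM furafylline.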
Cytochrome P450 1A2 (Homo sapiens), sequence (P05177 whole entry, looked up): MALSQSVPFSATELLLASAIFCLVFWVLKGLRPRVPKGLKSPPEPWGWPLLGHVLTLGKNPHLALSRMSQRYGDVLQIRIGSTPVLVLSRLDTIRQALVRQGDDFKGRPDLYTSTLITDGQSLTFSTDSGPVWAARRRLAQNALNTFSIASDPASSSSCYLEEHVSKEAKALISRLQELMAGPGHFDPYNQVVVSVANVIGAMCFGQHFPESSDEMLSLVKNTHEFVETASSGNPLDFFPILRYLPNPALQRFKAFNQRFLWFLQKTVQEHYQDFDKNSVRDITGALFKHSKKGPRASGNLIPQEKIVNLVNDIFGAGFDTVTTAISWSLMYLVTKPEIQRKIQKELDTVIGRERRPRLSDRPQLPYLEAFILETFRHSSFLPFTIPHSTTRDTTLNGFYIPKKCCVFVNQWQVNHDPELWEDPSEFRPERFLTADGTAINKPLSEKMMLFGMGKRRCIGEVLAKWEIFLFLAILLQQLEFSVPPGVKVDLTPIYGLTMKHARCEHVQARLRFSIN

The target in test [2] is Glucocorticoid receptor (Homo sapiens) (UniProt P04150). As to the kind of experiment: GR-GFP Redistribution (AID 450;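 active = compounds whose dose series gives a full or clear partial fitted curve of increased nuclear translocation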; note: potency is the fitted concentration of half-maximal effect). The settings on record: U2OS GR-GFP nuclear translocation, laser cytometry, 2 h.
Glucocorticoid receptor (Homo sapiens), sequence (P04150 whole entry, looked up, the tested form may be a part): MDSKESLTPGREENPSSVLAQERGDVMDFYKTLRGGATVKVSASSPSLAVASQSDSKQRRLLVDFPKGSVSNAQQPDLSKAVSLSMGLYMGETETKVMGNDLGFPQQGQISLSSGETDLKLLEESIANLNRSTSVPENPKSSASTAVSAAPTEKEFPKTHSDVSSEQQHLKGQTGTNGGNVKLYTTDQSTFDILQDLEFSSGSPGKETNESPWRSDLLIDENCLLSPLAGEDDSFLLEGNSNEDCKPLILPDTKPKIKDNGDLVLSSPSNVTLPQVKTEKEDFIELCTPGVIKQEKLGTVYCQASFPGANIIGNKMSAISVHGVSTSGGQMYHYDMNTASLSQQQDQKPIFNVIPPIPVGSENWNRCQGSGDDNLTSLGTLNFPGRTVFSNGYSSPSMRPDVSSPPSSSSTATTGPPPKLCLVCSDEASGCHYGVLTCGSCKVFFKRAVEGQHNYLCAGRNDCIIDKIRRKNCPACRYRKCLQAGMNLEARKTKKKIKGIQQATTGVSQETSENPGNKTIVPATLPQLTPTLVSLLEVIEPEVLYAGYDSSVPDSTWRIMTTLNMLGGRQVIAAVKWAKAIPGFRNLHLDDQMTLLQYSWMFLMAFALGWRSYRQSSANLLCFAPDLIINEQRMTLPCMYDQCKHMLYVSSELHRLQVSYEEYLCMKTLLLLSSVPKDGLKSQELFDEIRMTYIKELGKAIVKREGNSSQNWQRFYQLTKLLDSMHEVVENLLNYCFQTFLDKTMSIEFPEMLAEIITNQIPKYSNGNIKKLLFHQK
The target is the same in test [3]. Description: GR-EFC Redistribution (AID 451; calls by dose curve; note: potency is the fitted concentration of half-maximal effect). The conditions noted are these: CHO-K1 GR-EFC translocation, beta-gal luminescence, 2 h. In outline: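 Translocation of GR-ED fusion to nuclear EA restores b-gal, read by luminescence after 1 h room-temperature detection. Engineered CHO-K1 biosensor cells, 1,000/well, exposed 2 h at 37 C to titrations up to 46 uM final.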

The target in test [4] is Mitogen-activated protein kinase 10 (Mus musculus) (UniProt Q61831). Description: JNK3 AlphaScreen Assay (AID 530; active = well fitted curve in either direction with a large enough effect, not every such curve was filed as active;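 note: kinase came from lysate of stimulated human HepG2 cells; signal reports phosphorylation of biotinylated GST-cJun 1-79 at Ser73 with 10 µM ATP; series mostly up to about 57 µM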). In outline: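 Room-temperature AlphaScreen kinase assay; pre-activated HepG2 lysate as JNK3 source, biotin-GST-cJun(1-79) substrate, 10 uM ATP, compound 15 min preincubation.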
A general note: In Alpha technology, singlet oxygen from a donor bead excites a nearby acceptor bead.

The target of test [5] is Cytochrome P450 3A4 (Homo sapiens) (UniProt P08684). As to the kind of experiment: qHTS Assay for Activators of Cytochrome P450 3A4 (AID 885). Note: nearly all actives have a fitted effect of over 65% in size. The method, boiled down: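 Signal was normalized against complete inhibition by 57 uM ketoconazole. The reaction used 20nM CYP3A4 with 25uM Luciferin-PPXE, 10-min compound preincubation and a 60-min NADPH-supported step at RT.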
Cytochrome P450 3A4 (Homo sapiens), sequence (P08684 whole entry, looked up): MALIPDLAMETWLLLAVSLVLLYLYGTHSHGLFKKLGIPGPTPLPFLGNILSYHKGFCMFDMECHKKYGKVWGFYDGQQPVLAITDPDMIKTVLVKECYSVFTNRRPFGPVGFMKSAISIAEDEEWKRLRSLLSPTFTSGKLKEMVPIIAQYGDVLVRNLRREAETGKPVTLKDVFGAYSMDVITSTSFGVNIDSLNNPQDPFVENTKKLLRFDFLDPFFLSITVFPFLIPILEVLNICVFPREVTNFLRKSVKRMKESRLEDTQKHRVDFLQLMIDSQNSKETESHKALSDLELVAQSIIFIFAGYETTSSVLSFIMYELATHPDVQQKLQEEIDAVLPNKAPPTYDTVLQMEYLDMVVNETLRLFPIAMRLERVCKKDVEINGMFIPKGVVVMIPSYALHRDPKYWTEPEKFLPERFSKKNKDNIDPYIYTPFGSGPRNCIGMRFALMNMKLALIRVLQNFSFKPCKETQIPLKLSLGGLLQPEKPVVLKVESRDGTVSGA
Background: Quantitative high-throughput screening tests each substance at several concentrations.

In test [6] the target is DNA dC->dU-editing enzyme APOBEC-3G (Homo sapiens) (UniProt Q9HC16). Description: qHTS for inhibitors of Vif-A3G interactions: Validation (AID 588379). In outline:
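HeLa cells stably expressing Vif and A3G-eYFP, 700 cells/well, incubated overnight at 37 deg C, then exposed to compound overnight at 37 deg C. Inhibition of Vif-mediated degradation read as increased yellow fluorescence (Ex 488/Em 500-530) by laser-scanning cytometry.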

The target of another test is Furin (Homo sapiens) (UniProt P09958). Description: Furin counterscreen qHTS for Zika virus inhibitors (AID 1347149).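 Note: purified recombinant full-length human furin enzyme at 5 nM; fluorescence gain from furin cutting a BOC-RVRR-AMC peptide substrate over 15 min; top concentration of the series differs between compounds; nearly all actives have a fitted effect of over 70% in size.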 In outline: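 Fluorogenic cleavage of BOC-RVRR-AMC (2 microM final, Km ~15 µM) was monitored (ex 340, em 450 nm) at 37C after 15 min RT preincubation of 5 nM furin with compounds in HEPES pH 7.0 buffer with CaCl2 and Triton X-100. Percent inhibition was fitted to a 4-parameter Hill curve.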
Furin (Homo sapiens), sequence (P09958 whole entry, looked up): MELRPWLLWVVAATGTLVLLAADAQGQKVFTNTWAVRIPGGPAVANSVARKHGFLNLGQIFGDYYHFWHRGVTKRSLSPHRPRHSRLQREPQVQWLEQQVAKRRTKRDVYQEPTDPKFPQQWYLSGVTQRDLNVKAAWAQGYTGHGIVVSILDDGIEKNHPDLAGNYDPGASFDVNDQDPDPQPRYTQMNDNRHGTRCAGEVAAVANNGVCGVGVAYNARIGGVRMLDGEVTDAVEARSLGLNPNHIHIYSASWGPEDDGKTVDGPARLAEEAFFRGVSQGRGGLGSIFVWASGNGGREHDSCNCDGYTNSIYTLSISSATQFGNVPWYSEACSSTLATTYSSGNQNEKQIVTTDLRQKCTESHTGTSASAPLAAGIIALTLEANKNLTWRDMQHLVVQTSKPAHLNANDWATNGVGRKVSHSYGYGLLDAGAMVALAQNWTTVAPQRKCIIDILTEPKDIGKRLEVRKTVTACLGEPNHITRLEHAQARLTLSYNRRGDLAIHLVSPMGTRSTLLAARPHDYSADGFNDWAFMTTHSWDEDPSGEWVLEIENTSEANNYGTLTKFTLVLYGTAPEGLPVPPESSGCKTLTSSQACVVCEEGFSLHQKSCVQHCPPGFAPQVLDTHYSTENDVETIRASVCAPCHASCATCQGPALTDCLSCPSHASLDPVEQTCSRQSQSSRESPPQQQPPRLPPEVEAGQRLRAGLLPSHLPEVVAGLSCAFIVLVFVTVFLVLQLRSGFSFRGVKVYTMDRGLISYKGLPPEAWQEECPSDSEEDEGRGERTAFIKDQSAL

Test [7] relates to Zika virus NS2B-NS3 protease (unlinked). As to the kind of experiment: Optimization of GU AMC qHTS for Zika virus inhibitors: Unlinked NS2B-NS3 protease assay (AID 1347151). Note: potency is the fitted concentration of half-maximal effect; nearly all actives have a fitted effect of over 80% in size. The method, boiled down:
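Unlinked protease (25 nM final); buffer 10 mM Tris-HCl pH 8.0 + 0.01% Tween 20; AMC substrate; 15 min RT, dark; Δfluorescence normalized to no-inhibitor/no-enzyme controls; 4-parameter Hill fit.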

The subject of test [8] is Zika virus NS2B-NS3 protease. Description: Primary screen GU AMC qHTS for Zika virus inhibitors (AID 1347154). Note: nearly all actives have a fitted effect of over 70% in size. In outline:
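Fluorogenic AMC-substrate cleavage by noncovalent NS2B-NS3 protease complex (25 nM, pH 8.0 Tris buffer with Tween 20) followed for 15 minutes at room temperature (~20% conversion). Percent inhibition from ex340/em450 signal change, fitted by 4-parameter Hill equation.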

Test [9] is described as follows: Vero cells viability qHTS for Zika virus inhibitors (AID 1347167). The method, boiled down:
(§1)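 Compounds were tested in concentration series on cells grown in DMEM containing 4% FBS. After 24 to 48 hours, cellular ATP was measured by luminescence with CellTiter Glo.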

Test [10] in a line: HepG2 cells viability qHTS for Zika virus inhibitors (AID 1347168). The method, boiled down:
as §1

Test [11] can be described thus: Primary qHTS for small molecule stabilizers of the endoplasmic reticulum resident proteome: Secreted ER Calcium Modulated Protein (SERCaMP) assay (AID 1508630). In outline: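 GLuc-SERCaMP-expressing SH-SY5Y cells, pretreated 16 h with compound, are challenged with thapsigargin to empty ER calcium stores; after 4 h, coelenterazine is added directly to the medium and luminescence is imaged.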

In test [12] the target is Cytochrome P450 2D6 (Homo sapiens) (UniProt P10635). As to the kind of experiment: Cytochrome P450 family 2 subfamily D member 6 (CYP2D6) small molecule antagonists: luciferase biochemical (cell-free) qHTS assay (AID 1645840; active = well fitted curve in the direction sought with a large enough effect in the repeat runs; an effect the other way counts as inactive or inconclusive; note: series mostly up to about 57 µM; nearly all actives have a fitted effect of over 55% in size). The method, boiled down:
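P450-Glo luminescent screen: recombinant CYP2D6 enzyme–proluciferin substrate mix preincubated with compound 10 min at room temperature, then NADPH regeneration added for 1 h at room temperature. Detection reagent added for 20 min; luciferin light read as relative luminescence units.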

DNA dC->dU-editing enzyme APOBEC-3G (Homo sapiens), sequence (Q9HC16 whole entry, looked up): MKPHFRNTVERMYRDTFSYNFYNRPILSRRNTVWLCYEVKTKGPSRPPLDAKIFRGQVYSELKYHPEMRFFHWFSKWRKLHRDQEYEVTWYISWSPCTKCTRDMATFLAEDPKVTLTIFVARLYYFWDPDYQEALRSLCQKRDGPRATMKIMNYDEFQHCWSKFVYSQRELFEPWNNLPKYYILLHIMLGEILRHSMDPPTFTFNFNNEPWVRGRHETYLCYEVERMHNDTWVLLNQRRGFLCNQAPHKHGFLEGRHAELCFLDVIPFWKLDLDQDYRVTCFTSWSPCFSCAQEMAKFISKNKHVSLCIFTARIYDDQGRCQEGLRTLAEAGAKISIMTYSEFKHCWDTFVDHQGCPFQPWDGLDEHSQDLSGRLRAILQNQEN
Cytochrome P450 2D6 (Homo sapiens), sequence (P10635 whole entry, looked up): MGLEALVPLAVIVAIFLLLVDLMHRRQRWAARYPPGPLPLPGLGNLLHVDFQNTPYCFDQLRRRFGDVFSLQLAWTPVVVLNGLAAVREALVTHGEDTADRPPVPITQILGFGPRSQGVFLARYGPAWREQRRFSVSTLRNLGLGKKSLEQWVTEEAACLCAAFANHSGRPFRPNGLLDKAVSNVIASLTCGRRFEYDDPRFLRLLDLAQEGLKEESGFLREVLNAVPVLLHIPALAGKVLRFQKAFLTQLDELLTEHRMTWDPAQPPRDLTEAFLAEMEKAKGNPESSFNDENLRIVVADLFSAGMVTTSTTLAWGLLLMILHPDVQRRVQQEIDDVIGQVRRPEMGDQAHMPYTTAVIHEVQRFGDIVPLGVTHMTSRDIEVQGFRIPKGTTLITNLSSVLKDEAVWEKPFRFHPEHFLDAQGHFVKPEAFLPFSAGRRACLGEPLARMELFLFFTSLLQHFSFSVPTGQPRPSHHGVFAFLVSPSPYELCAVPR

Regarding `Cc1c2oc3c(C)ccc(C(=O)N[C@@H]4C(=O)N[C@@H](C(C)C)C(=O)N5CCC[C@@H]5C(=O)N(C)CC(=O)N(C)[C@@H](C(C)C)C(=O)O[C@H]4C)c3nc-2c(C(=O)N[C@@H]2C(=O)N[C@@H](C(C)C)C(=O)N3CCC[C@@H]3C(=O)N(C)CC(=O)N(C)[C@@H](C(C)C)C(=O)O[C@H]2C)c(N)c1=O` (I: [aThr]V[dP][Sar][NMeV] / II: [aThr]V[dP][Sar][NMeV]; ester I:1-I:C, II:1-II:C; linker I:N-II:N via Actinocin(9to1)), the Potency result (in test [1]; in [4]; in test [5]; in test [6]; in the test with Furin (Homo sapiens); in test [8]) was “inactive” each time. The Potency entry in test [9], in test [10], in test [11] and in test [12] was “inactive” throughout. Further, the results for the Potency in [2], in test [3] and in [7] were greater than 46 µM, greater than 46 µM and 27.1 µM (active), respectively.

(Values after PubChem BioAssay (NCATS).)
